Test results reported in PubChem BioAssay (EPA / NIEHS).
Where a structure was tested more than once in an assay, its records may differ in their call. The source made the active and inactive calls. How the source made its calls: active means hit-call score of the fitted dose curve at least 0.9, where 1 is the maximum; inactive means score below 0.9.

Assay: ATG_M_32_CIS: Attagene CIS-FACTORIAL HepG2 Assay for M32 Transcription Factor (Internal Marker) (AID 2282949);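 further: background control marker of the multiplexed CIS panel rather than a real target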
Conditions: HepG2 Attagene cis-factorial M32 reporter, mRNA; actives raise or lower the signal
Experimental: ATG_CIS is a cell-based, multiplexed-readout assay that uses HepG2, a human liver cell line, with measurements taken at 24 hours after chemical dosing in a 24-well plate.ATG_M_32_CIS is one of 52 assay component(s) measured or calculated from the ATG_CIS assay. It is designed to make measurements of mRNA induction, a form of inducible reporter, as detected with fluorescence intensity signals by Reverse transcription polymerase chain reaction (RT-PCR) and Capillary electrophoresis technology.Data from the assay component ATG_M_32_CIS was analyzed into 1 assay endpoint. This assay endpoint, ATG_M_32_CIS, was analyzed with bidirectional fitting relative to DMSO as the negative control and baseline of activity. Using a type of inducible reporter, measures of mRNA for gain or loss-of-signal activity can be used to understand the background control at the transcription factor-level as they relate to the gene . Furthermore, this assay endpoint can be referred to as a secondary readout, because this assay has produced multiple assay endpoints where this one serves a background control function. To generalize the intended target to other relatable targets, this assay endpoint is annotated to the background measurement intended target family, where the subfamily is internal marker.
Human liver HepG2 cells are transiently transfected with multiple reporter transcription units (MRTUs) in 6-well plates using FuGene 6 reagent (Roche; 3 ml FuGene/1 mg DNA). The MRTU constructs are regulated by a cis-regulating element (promoter). […] A major difference between the CIS and TRANS system is that in CIS activities of endogenous TFs are measured, whereas the TRANS assay evaluates changes in activities of exogenous, chimeric NR-Gal4 proteins. […] At the end of 24 hour incubation, total RNA was isolated using TriZol reagent (Invitrogen). The isolated RNA is then reverse-transcribed using oligo(dT) primer and Mo-MLV reverse transcriptase (Invitrogen) with DNAse I (Ambion) treatment for 30 min. The one-tenth of the produced cDNA was amplified by PCR using Taq DNA polymerase (Invitrogen) and two reporter sequence-specific primers. The PCR products were fluorescently labeled by primer extension with 6-arboxyfluorescein (6-FAM) 5'-labeled reporter sequence-specific primer (2 min at 95 C, 20 s at 68 C and 10 min at 72 C) and these products were digested with 5U of HpaI (New England Biolabs) for 2h at 37 C. The fragments were purified using Qiaquick PCR columns (Qiagen), analyzed on an ABI 3130xL genetic analyzer (Applied Biosystems) with peak positions identified by using a set of X-rhodamine (ROX)-labeled MapMarker1000 molecular weight standards (BioVentures). The raw capillary electrophoresis data was processed using Attagraph software (Attagene).
With `CC1=NNC(=O)N(/N=C/c2cccnc2)C1` the outcome was “inactive”.
In the case of `COP(=O)(NC(C)=O)SC` (stereo not given), the outcome is reported as “inactive”.
With `COc1cccc(C(=O)NN(C(=O)c2cc(C)cc(C)c2)C(C)(C)C)c1C` the outcome was “inactive”.
With `COc1ccc(C(=CC(=O)N2CCOCC2)c2ccc(Cl)cc2)cc1OC` the outcome was “inactive”.
With `Nc1c(Cl)cc([N+](=O)[O-])cc1Cl` the outcome was “inactive”.
In the case of `CCOP(=O)(OCC)Oc1cc(C)nc(C(C)C)n1`, the outcome is reported as “inactive”.
In the case of `CSc1nnc(C(C)(C)C)c(=O)n1N`, the outcome is reported as “inactive”.
In the case of `CCc1cnc(C2=NC(C)(C(C)C)C(=O)N2)c(C(=O)O)c1` (stereo not given), the outcome is reported as “inactive”.
In the case of `CNC(=O)ON=C(C)SC`, the outcome is reported as “inactive”.
For `CCOC(=O)CC(SP(=O)(OC)OC)C(=O)OCC` (stereo not given), the outcome was “inactive”.
In the case of `CCC(=O)Nc1ccc(Cl)c(Cl)c1`, the outcome is reported as “inactive”.
With `CCOP(=S)(OCC)OC(Cl)C(Cl)(Cl)Cl` (stereo not given) the outcome was “inactive”.
With `COP(=O)(OC)SCn1c(=O)oc2cc(Cl)cnc21` the outcome was “inactive”.
For `CSC1=N[C@@](C)(c2ccccc2)C(=O)N1Nc1ccccc1`, the outcome was “inactive”.
With `CC[C@H](C)[C@H]1O[C@]2(C=C[C@@H]1C)C[C@@H]1C[C@@H](C/C=C(\C)[C@@H](O[C@H]3C[C@H](OC)[C@@H](O[C@H]4C[C@H](OC)[C@@H](NC)[C@H](C)O4)[C@H](C)O3)[C@@H](C)/C=C/C=C3\CO[C@@H]4[C@H](O)C(C)=C[C@@H](C(=O)O1)[C@]34O)O2` the outcome was “inactive”.
In the case of `CCCSP(=O)(OCC)SCCC`, the outcome is reported as “inactive”.
In the case of `O=[N+]([O-])c1cc(C(F)(F)F)c(Cl)c([N+](=O)[O-])c1Nc1ncc(C(F)(F)F)cc1Cl`, the AC50 is reported as 18.1 µM (active) and the outcome is reported as “inactive”.
With `C#CC(C)(C)NC(=O)c1cc(Cl)cc(Cl)c1` the outcome was “inactive”.
In the case of `C[Si](Cn1cncn1)(c1ccc(F)cc1)c1ccc(F)cc1`, the AC50 is reported as 35.4 µM (active).
With `CCCOCC(=Nc1ccc(Cl)cc1C(F)(F)F)n1ccnc1` the outcome was “inactive”.
For `CCCSP(=O)(OCC)Oc1ccc(Br)cc1Cl` (stereo not given), the outcome was “inactive”.
In the case of `Cc1ccn2nc(S(=O)(=O)Nc3c(F)cccc3F)nc2n1`, the outcome is reported as “inactive”.
For `C#CCC1=C(C)C(OC(=O)C2C(C=C(C)C)C2(C)C)CC1=O` (stereo not given), the AC50 was 90.5 µM (active).
For `CNC(=O)Oc1cccc2c1OC(C)(C)O2`, the outcome was “inactive”.
In the case of `CC1(C(=O)Nc2ccc(O)c(Cl)c2Cl)CCCCC1`, the outcome is reported as “inactive”.
With `CC(C)N(C(=O)SCC(Cl)=C(Cl)Cl)C(C)C` the outcome was “inactive”.
For `Cc1cc(C2CC2)nc(Nc2ccccc2)n1`, the outcome was “inactive”.
With `COP(=O)(OC)C(O)C(Cl)(Cl)Cl` (stereo not given) the outcome was “inactive”.
For `CC(=NC#N)N(C)Cc1ccc(Cl)nc1`, the outcome was “inactive”.
In the case of `COc1cc(OC)nc(Sc2cccc(Cl)c2C(=O)O)n1`, the outcome is reported as “inactive”.
For `CC(C)=CC1C(C(=O)OCN2C(=O)C3=C(CCCC3)C2=O)C1(C)C` (stereo not given), the outcome was “inactive”.
With `Nc1nc(N)nc(NC2CC2)n1` the outcome was “inactive”.
For `CC(COc1ccc(Oc2ccccc2)cc1)Oc1ccccn1` (stereo not given), the outcome was “inactive”.
For `CCOP(=O)(SC(C)CC)N1CCSC1=O` (stereo not given), the outcome was “inactive”.
In the case of `CCCCN(CC)c1c([N+](=O)[O-])cc(C(F)(F)F)cc1[N+](=O)[O-]`, the outcome is reported as “inactive”.
In the case of `CSc1nc(NC(C)C)nc(NC(C)C)n1`, the outcome is reported as “inactive”.
For `CCNc1nc(Cl)nc(NC(C)(C)C#N)n1`, the outcome was “inactive”.
In the case of `CCc1cccc(C)c1N(C(=O)CCl)C(C)COC` (stereo not given), the outcome is reported as “inactive”.
For `CCc1cccc(CC)c1N(COC)C(=O)CCl`, the outcome was “inactive”.
